# Compound activity deposited in PubChem by National Center for Advancing Translational Sciences (NCATS).
# HP1b binding inh – HTS for Inhibitors of HP1-beta Chromodomain Interactions with Methylated Histone Tails. AlphaScreen HP1-beta / biotin-H3K9me3 peptide binding. Chromobox protein homolog 1 (Homo sapiens), P83916. actives 0.56% (n = 390,000). Potency, µM (top dose mostly 114 µM), inactives show top-dose activity change, negative = inhibition, hits mostly inhibitors; also: nearly all actives have a fitted effect of over 70% in size
# Target sequence (P83916 whole entry, looked up): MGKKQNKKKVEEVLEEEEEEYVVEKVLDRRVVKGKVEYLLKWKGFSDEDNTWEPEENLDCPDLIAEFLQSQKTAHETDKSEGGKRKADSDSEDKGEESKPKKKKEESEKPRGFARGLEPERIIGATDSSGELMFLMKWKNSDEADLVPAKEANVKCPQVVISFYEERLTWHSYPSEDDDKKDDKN
#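 HP1-beta protein (50 nM final) preincubated 30 min at room temperature with biotinylated H3(1-18)K9me3 peptide (50 nM) in PBS pH 7.4, 0.01% Tween-20, then compound added for 30 min. AlphaScreen streptavidin donor/nickel chelate acceptor beads (10 ug/mL final), 30 min dark, luminescence read.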
# Sfp inh – qHTS Assay for Inhibitors of Bacillus subtilis Sfp phosphopantetheinyl transferase (PPTase); Potency, µM, inactives show largest response in the series, negative = inhibition, usual class: inhibitors; AID 1490, 2009; 4'-phosphopantetheinyl transferase ffp (Bacillus subtilis), Q9F4F7; Biochemical Sfp PPTase activity, qHTS; actives 3.5% (n = 310,000);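 also: the enzyme is Sfp with the accession as filed and its product quenches rhodamine fluorescence; 0% = enzyme reaction without inhibitor and -100% = no enzyme wells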
#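 Step 1, compound plus 15 nM Sfp-PPTase, 15 min, room temperature. Step 2, add rhodamine-CoA (5 uM) and BHQ-2-YbbR (12.5 uM). Step 3, read 525/598 nm fluorescence at 0 and 30 min.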
# L3MBTL1 block – qHTS Assay for the Inhibitors of L3MBTL1. Lethal(3)malignant brain tumor-like protein 1 (Homo sapiens), Q9Y468. AlphaScreen L3MBTL1–H3K9me1 peptide binding. Potency, µM (highest dose often 57.1 µM), without a hit: at the highest dose activity, negative = inhibition, most hits filed as inhibitors. actives 0.66% (n = 230,000); also: % is scaled to controls: 0 for no effect and ±100 for the full control effect; nearly all actives have a fitted effect of over 60% in size
#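 Read-out is AlphaScreen signal from streptavidin donor and nickel chelate acceptor beads (10 ug/mL final each) bridging L3MBTL1 (50 nM) and biotinylated K9-monomethylated H3(1-15) peptide (75 nM), after 30 min compound exposure at room temperature.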
# G9a inh – qHTS Assay for Inhibitors of Histone Lysine Methyltransferase G9a. G9a H3K9 monomethylation, AlphaScreen, 2 h. Potency, µM (highest dose often 102 µM), for inactives: at the highest dose activity, negative = inhibition, hits mostly inhibitors. actives 8.8% (n = 350,000). AID 504332, 2011; also: % is scaled to controls: 0 for no effect and ±100 for the full control effect; nearly all actives have a fitted effect of over 75% in size
# Target sequence (Q96KQ7 913-1193 limits assumed): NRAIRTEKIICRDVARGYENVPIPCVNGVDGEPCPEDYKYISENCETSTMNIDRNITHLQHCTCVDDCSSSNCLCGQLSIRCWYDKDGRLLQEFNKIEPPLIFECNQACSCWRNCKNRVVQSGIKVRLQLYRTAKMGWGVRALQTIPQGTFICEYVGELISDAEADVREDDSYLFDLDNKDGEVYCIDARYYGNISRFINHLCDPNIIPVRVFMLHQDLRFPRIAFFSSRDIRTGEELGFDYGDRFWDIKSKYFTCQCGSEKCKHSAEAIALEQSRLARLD
#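 Methyltransferase reactions run at room temperature for 2 h (20 nM enzyme, 500 nM biotin-H3K9 peptide, 20 uM SAM) after a 15 min compound preincubation; product detected by AlphaScreen beads and anti-H3K9me1 antibody.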
# JMJD2A Tudor – qHTS Assay for Inhibitors of JMJD2A-Tudor Domain. Lysine-specific demethylase 4A (Homo sapiens), O75164. Potency, µM (top dose mostly 114 µM), inactives show at the highest dose activity change, negative = inhibition, usual class: inhibitors. AID 504339, 2011. AlphaScreen JMJD2A-Tudor / H3K4me3 peptide binding. actives 4.4% (n = 390,000); also: % is scaled to controls: 0 for no effect and ±100 for the full control effect; nearly all actives have a fitted effect of over 50% in size
# BAZ2B inh – qHTS Assay for Inhibitors of BAZ2B; Bromodomain adjacent to zinc finger domain protein 2B (Homo sapiens), Q9UIF8; AlphaScreen BAZ2B-H3K14Ac peptide displacement; Potency, µM (titrated, usually from 114 µM), for inactives: at the top dose activity change, negative = inhibition, most hits filed as inhibitors; actives 4.4% (n = 360,000); also: % is scaled to controls: 0 for no effect and ±100 for the full control effect; nearly all actives have a fitted effect of over 60% in size
#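 Compounds, titrated to a top concentration of 110 uM, were incubated 30 min at room temperature with preformed BAZ2B/acetyl-K14 H3 peptide complex (50 nM each). Proximity signal was measured by AlphaScreen after 20 min with beads.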
# The depositor's hits bear a star; ? = inconclusive; . = no result shown; ! = not confirmed by another sample; [ ] = remark or other dose. Sampled rows, rich in hits. Any-hit rate of the full collection: about 12%. Calls follow the shape of the dose curve; as a rule, active = well fitted curve in the direction sought with a large enough effect; inconclusive = small, poorly fitted or top-dose-only effect, or another doubt; inactive = no such curve, though single readings can be large; an effect the other way counts as inactive or inconclusive. Potency is read from the fitted curve at half-maximal effect.
SMILES,HP1b binding inh,Sfp inh,L3MBTL1 block,G9a inh,JMJD2A Tudor,BAZ2B inh
O=C(CCCC(=O)N/N=C\c1ccccn1)N/N=C\c1ccccn1,46.5%,39.8µM*,15.2%,?,-8.9%[57.1 µM],?
CCOC(=O)c1ccc(NC2SC(=O)N(Cc3cccc(C(=O)O)c3)C2=O)cc1 (stereo not drawn),40.8%,.,.,2.82µM*,-21.1%,-4.9%
Cc1cc(C)c(S(=O)(=O)Nc2ccc(-c3ccc(N4CCCCC4)nn3)cc2)c(C)c1,10.1%[57 µM],.,.,-24.3%[59 µM],-30.0%,-14.2%
CCc1ccc(NC(=O)c2cc(-c3ccc(OC)cc3)on2)cc1,24.6%,-8.8%,.,-10.7%,-22.4%,56.2µM*
Cc1cccc(OCC(=O)Nc2ccccc2OCc2cc(=O)n3ccccc3n2)c1,20.1%[57 µM],.,.,-1.7%[59 µM],-1.0%,7.7%
CC(C)CN(CC(C)C)c1nnc(NC(=O)Nc2cccc(C(F)(F)F)c2)s1,24.0%,.,.,?,-15.6%,-31.8%
O=C(NCCc1ccccc1)c1cc2ncc(Br)cn2n1,30.6%,1.3%,.,-6.8%[12.7 µM],-25.1%,50.1µM*
C/C(=N\N1CCN(c2ccccc2)CC1)c1ccco1,1.3%,-9.6%,-4.6%,56.2µM*,-14.7%,?
Cc1cccnc1CCNCc1c(C(=O)N2C[C@@H](C)O[C@@H](C)C2)nc2ccc(Cl)cn12,17.3%,3.5%,.,.,-8.8%,-7.0%
CC(C)Cn1c(-c2ccncc2)n[nH]c1=S,25.1%,?,4.8%[11.4 µM],7.08µM*,20µM*,?
CCOC(=O)N1CCC(N2Cc3cccc(C(=O)Nc4cc(F)ccc4F)c3C2=O)CC1,36.4%,15.5%,.,-18.6%,-7.7%,10.4%
Cc1cc(NS(=O)(=O)c2ccc(N)cc2)nc(C)n1,.,7.7%,.,33.4%[59 µM],.,.
NC(N)=Nc1ccc(Cl)cc1,.,11.8%,.,.,.,.
CCOc1ccccc1CNC(=O)c1cn(C)c(=O)c2c1c1ccccc1n2C,45.2%,9.0%,.,-3.3%[59 µM],-6.1%,-19.1%
COC(=O)N1CCC2(CCCN(c3ccccn3)C2)CC1,.,3.3%,.,5.6%[12.7 µM],.,.
CCOc1ccc(NC(=O)CN2C(=O)c3ccccc3Sc3ccc(C(=O)OC)cc32)cc1,24.6%[57 µM],.,.,7.4%[59 µM],-3.2%,3.3%
c1ccc(-c2nc3nc4ccccc4nc3n2Cc2ccco2)cc1,10.4%,10µM*,9.9%,15.8µM*,-24.0%,-9.0%
CCN1CCN(Cc2nc3c(c(=O)n(C)c(=O)n3C)n2Cc2cccc3ccccc23)CC1,17.0%,2.1%,-4.0%,3.7%[59 µM],-15.2%,8.3%
O=S(=O)(Nc1ccccc1N1CCCCC1)c1ccc(Cl)s1,?,-12.8%,.,-9.9%,?,-37.4%
CCN1CCOC(=O)C1CC(=O)Nc1cc(Cl)ccc1OC (stereo not drawn),1.7%,.,.,7.94µM*,-24.3%,-10.8%
c1ccc2c(c1)OCC(c1nnc3sc(-c4cnccn4)nn13)O2 (stereo not drawn),-25.3%,20µM*,-25.1%,7.94µM*,-26.3%,4.9%
Cc1oc(-c2ccccc2)[n+]([O-])c1C,11.2%,8.6%,1.0%,.,-27.6%,-4.1%
c1csc(CN2CCOCC2)c1,?,-16.9%,.,8.91µM*,2.82µM*,35.5µM*
NNc1ccc(Cl)nn1,79.4µM*,44.7µM*,-22.7%,.,8.91µM*,20µM*
Cc1ccc(/C=N/N2CCN(Cc3cccc4ccccc34)CC2)o1,?,?,.,44.7µM*,50.1µM*,50.1µM*
SMILES,HP1b binding inh,Sfp inh,L3MBTL1 block,G9a inh,JMJD2A Tudor,BAZ2B inh
CCN1CCN(c2cc(C)c3cc(NC(=O)/C=C/c4cccc(Cl)c4)ccc3n2)CC1,-35.4%,.,.,11.2µM*,31.6µM*,?
Cc1ccc(/C=C/C(=O)Nc2ccccc2C(N)=O)cc1,31.2%,-8.8%,7.8%,-2.4%[59 µM],-6.6%,1.0%
Nc1cc(S(=O)(=O)Nc2ccccc2Cl)ccc1N1CCCC1,-17.1%,-3.7%,?,?,?,?
Cc1cc(CNC[C@H]2O[C@@H](n3cnc(C(N)=O)n3)[C@H](O)[C@@H]2O)c(C)n1-c1cccnc1,38.2%,.,.,.,-9.6%,.
Nc1nnc(SCC(=O)Nc2cccc3ccccc23)s1,?,7.6%,.,-5.7%,-7.7%,-9.7%
O=C1/C(=C\c2cc([N+](=O)[O-])ccc2O)SC(=S)N1Cc1ccc(Cl)cc1,-22.3%,?,.,20µM*,35.5µM*,25.1µM*
Cc1noc(C)c1-c1nccc(N2CCNCC2)n1,.,-2.2%,.,.,.,.
N#C/C(=C(/O)c1ccc(Cl)cc1)c1nc2ccccc2[nH]1,13.3%,13.2%,.,15.1%,-20.3%,-0.8%
O=C(Nc1cnc2ccccc2c1)c1ccncc1,68.3%,0.8%,.,-34.0%,-5.5%,-6.0%
CCc1ccc(NC(=O)CC2C(=O)N(c3ccc(OC)cc3)C(=O)N2Cc2ccc(OC)cc2)cc1 (stereo not drawn),27.0%,.,.,-11.1%[59 µM],-9.0%,-8.6%
Clc1cccc(CN2CCC3CC2c2cc(N4CCCCC4)ccc23)c1 (stereo not drawn),?,.,.,.,44.7µM*,.
Cc1cccc[n+]1C1C(c2ccc([N+](=O)[O-])cc2)C(C#N)=C(C(=C=[N-])C#N)NC1(O)C1CC1 (stereo not drawn),29.3%,16.8%,22.0%,-36.1%,-22.5%,-14.6%
COC(=O)c1ccc(CN2CCN(Cc3ccc(C(=O)OC)o3)CC2)o1,19.1%,20.0%,-4.6%,11.2µM*,5.2%,.
O=C(Oc1ccc(C(=S)N2CCOCC2)cc1Br)c1cc(Cl)ccc1Cl,-2.5%,6.0%,-8.0%,44.7µM*,-19.3%,-29.1%
COc1ccccc1-n1nnnc1SCC(=O)Nc1ccc(C)c(N)c1,7.7%,79.4µM*,.,?,-10.6%,-16.3%
CCOc1cc(C(=S)N2CCOCC2)ccc1OC(=O)c1cc(OC)c(OC)c(OC)c1,30.1%,12.9%,.,4.4%,-15.4%,-17.6%
N#Cc1ccc(S(=O)(=O)NC2CC2)cc1,31.5%,?,.,7.94µM*,-7.0%,?
N#Cc1cc(S(=O)(=O)c2ccc(Cl)cc2)c(N)[nH]c1=O,30.7%,19.9%,4.4%,50.1µM*,1.7%,-34.5%
CN(C)CCC(=O)c1ccc(Cl)cc1,17.5%,-3.5%,2.0%,6.31µM*,-7.9%[57.1 µM],-2.6%
CCOc1ccc(NC(=O)C(c2ccccn2)N(C(=O)CCl)c2ccc(OCC)cc2)cc1 (stereo not drawn),-28.4%,39.8µM*,-14.9%,3.55µM*,?,?
